Our source for the outcome and fluorescence, % of fluorescein values is PubChem BioAssay (Tox21).

Structures are written as SMILES. Values without a mark were called inactive. Calls of active or inactive are those of the source. The call rests on the fitted dose curve; in most records, active means well fitted curve in the direction sought with a large enough effect in the repeat runs; inconclusive means weak or mixed curves; inactive means flat fitted curve, though single readings scatter.
On the % scale 0 is the no-effect control and ±100 the full control effect.

This experiment in a line: qHTS assay to test for compound auto fluorescence at 535 nm (green) in HEK293 cells (AID 720680). Particulars: green autofluorescence 485/535 nm; series mostly up to 91.3 µM. The text has this:
U.S. Tox21 Program National Center for Advancing Translational Sciences [NCATS] NIH Chemical Genomics Center [NCGC] U.S. Environmental Protection Agency [EPA] National Institutes of Environmental Health Sciences [NIEHS] National Toxicology Program [NTP] U.S. Food and Drug Administration [FDA] Tox21 Assay Overview: Compound auto fluorescence often interferes with screening of the compound library against various biological targets and signaling pathways. Some of these compounds may have fluorophoric properties. Such properties may interfere with the assay outputs resulting in false positives and/or negatives. To decrease such complications and ensure the compound activities are relevant in terms of biological response, the Tox21 10K compound library was screened for auto fluorescence. From the fluorophores used as reporter signals in our screening assays, the auto fluorescence equivalencies of compounds against three fluorophores have been evaluated: Triamterene, Fluorescein and Rose Bengal sodium for blue, green and red fluorescence, respectively. The fluorescence intensities were measured using Excitation/Emission wavelengths at 405/460nm, 485/535nm and 540/590nm for blue, green and red labels, respectively. This assay includes the green fluorescence data.
Tox21 Assay Protocol Summary: 2,000 HEK293 cells in 5 uL of culture medium containing 10% dialyzed FBS per well were dispensed into black wall/clear bottom 1536-well plates using a Multidrop Combi Dispenser (Thermo Scientific). The assay plates were incubated for 4-5 hr at 37C to allow cell attachment to the well bottom, followed by the transfer of 23 nL compound or DMSO vehicle by a pintool work station (Kalypsys, San Diego, CA). After the assay plates were incubated overnight at 37C and 5% CO2, fluorescence intensities in the assay plates were measured by an Envision (PerkinElmer, Shelton, CT) plate reader using three labels for measuring blue, green and red fluorescence at […] 460, 535 and 590nm respectively.
On to `O=CN1CCCCC1`, for which the compound was classed as inactive.
Take `CCCCCCC(=O)c1ccccc1`: the call was inactive.
On the same count and under the same terms, with `CCCCC(CC)COC(=O)CC#N` (stereo not given) the entry was “inactive”.
On the same count and under the same terms, with `CCN1CCN(C(=O)N[C@@H](C(=O)N[C@@H]2C(=O)N3[C@@H]2SC(C)(C)[C@H]3C(=O)O)c2ccccc2)C(=O)C1=O` the entry was “inactive”; with `CCc1ccc(CC)cc1`, “inactive”; with `CCCC(C)C(O)CC` (stereo not given), “inactive”.
Consider `Nc1ccc(C(=O)NCC(=O)O)cc1`, for which the fluorescence, % of fluorescein was -0.0255% [at 18.6 µM].
`CN(C)CCc1c[nH]c2ccc(CS(=O)(=O)N3CCCC3)cc12`: the result was inactive.
Same read-out and setting: with `CC(C)C[P+](C)(CC(C)C)CC(C)C` the entry was “inactive”.
As for `CCCOc1ccc(C(=O)OCCN(CC)CC)cc1N`, the result was inactive.
The same measure, in the same setting: to `O=S(=O)(O)CC(O)CCl` (stereo not given) belongs “inactive”; to `C/C=C/C(=O)CCCC`, “inactive”.
Same read-out and setting: to `COC(=O)c1ccccc1Cl` belongs “inactive”; to `NC(=O)CC[C@@H](N)C(=O)O`, “inactive”.
Still for that read-out and setting: to `O=Cc1ccccc1S(=O)(=O)O` belongs “inactive”; to `Cc1nc2ccc(Cl)cc2[nH]1`, “inactive”.
For `CCCCN(CCCC)CCCCCCN(CCCC)CCCC`, the call was inactive.
Same read-out and setting: with `N=C(N)N` the entry was “inactive”; with `CCCCCC(=O)CC`, “inactive”.
Still for that read-out and setting: to `CC1(C)CC(N)CC(C)(C)N1` belongs “inactive”; to `C=CC(=O)OCC[N+](C)(C)C`, “inactive”; to `COC(=O)c1ccc(C(=O)O)cc1`, “inactive”.
Still for that read-out and setting: to `CC(C)(O)CCCC1=CCC(C=O)CC1` (stereo not given) belongs “inactive”.
For the compound `CC(C)OC(=O)C(C(=O)OC(C)C)=C1SC=CS1`, the result was inactive.
With `CCCCCCCCCCCCCCCC(=O)OC`, the fluorescence, % of fluorescein was -0.0119% [at 18.6 µM].
Consider `CN(C)c1cc(NC(=O)CNC(C)(C)C)c(O)c2c1C[C@H]1C[C@H]3[C@H](N(C)C)C(=O)C(C(N)=O)=C(O)[C@@]3(O)C(=O)C1=C2O`, for which the compound was called inactive.
Same read-out and setting: to `N[C@H]1C(O)O[C@H](CO)[C@@H](O)[C@@H]1O` (stereo not given in full) belongs “inactive”.
Same read-out and setting: to `O=P(O)(O)C(O)(Cc1cccnc1)P(=O)(O)O` belongs “inactive”.
Consider `Cc1ccccc1OCC(=O)O`, for which the call was inactive.
Still for that read-out and setting: with `Cc1ccc(OC(=O)CC(C)C)cc1` the entry was “inactive”; with `CCCCS`, “inactive”; with `N=C(N)N1CCc2ccccc2C1`, “inactive”.
The same measure, in the same setting: with `CC(=O)SC[C@@H](C)C(=O)N1CCC[C@H]1C(=O)N[C@@H](Cc1ccccc1)C(=O)O` the entry was “inactive”.
With `CN(C)CCCN(C)C`, the fluorescence, % of fluorescein was -0.137% [at 3.72 µM].
For `CCO/C=C1\N=C(c2ccccc2)OC1=O`, the outcome was inactive.
On the same count and under the same terms, to `CC(=O)c1c(C)cc(C(C)(C)C)cc1C` belongs “inactive”; to `Cc1ccc2ccccc2n1`, “inactive”.
On the same count and under the same terms, to `O=C(O)Cc1ccccc1Oc1ccc(Cl)cc1Cl` belongs “inactive”; to `C=CCn1cc[n+](C)c1`, “inactive”.
Same read-out and setting: with `Cc1ccc2cccnc2c1` the entry was “inactive”.
